From PubChem
Only some compounds are listed: those with a hit (about 3% of all), similar ones and a draw of the others.
NALP1 inh – inhibitors of NALP1 inflammasome in yeast; S. cerevisiae NALP1/ASC/caspase-1 growth, X-gal OD620, 72 h; inhibition, % at 10 µM; hit rate 0.61% among 280,000; in the data active means inhibition mostly above about 24%, no sharp cut-off; inactive means mostly below about 32%
CHT allo act – allosterically activates the human high affinity choline transporter | Q9GZV3 | B-score at 10 µM | CHT-expressing cells, membrane potential dye, choline EC20; hits give high values; LV-AA mutant CHT in HEK293 cells | hit rate 0.49% among 310,000;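 active means initial fluorescence not abnormally high and integrated response B-score, plate-corrected, over 3 SD above library mean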
Target sequence (Q9GZV3 whole entry, looked up): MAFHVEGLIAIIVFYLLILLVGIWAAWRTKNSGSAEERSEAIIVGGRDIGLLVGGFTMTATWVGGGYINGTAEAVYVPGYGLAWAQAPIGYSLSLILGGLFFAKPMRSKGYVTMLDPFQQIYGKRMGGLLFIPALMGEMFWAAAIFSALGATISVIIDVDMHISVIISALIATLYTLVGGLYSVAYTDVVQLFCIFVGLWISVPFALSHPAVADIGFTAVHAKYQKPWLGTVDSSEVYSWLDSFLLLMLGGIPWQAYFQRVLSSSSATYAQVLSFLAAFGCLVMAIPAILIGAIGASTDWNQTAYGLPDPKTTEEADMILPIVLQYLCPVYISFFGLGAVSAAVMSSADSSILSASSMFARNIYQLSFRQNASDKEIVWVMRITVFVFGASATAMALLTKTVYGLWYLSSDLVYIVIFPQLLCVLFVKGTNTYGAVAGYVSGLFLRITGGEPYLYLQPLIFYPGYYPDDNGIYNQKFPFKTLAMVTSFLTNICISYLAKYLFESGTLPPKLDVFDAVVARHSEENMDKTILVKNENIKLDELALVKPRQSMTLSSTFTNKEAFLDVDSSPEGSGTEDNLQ
A1 inh – inhibitors of the anti-apoptotic protein A1, read as caspase activation; MEF A1-2A-BIM cells, Caspase-Glo 3/7 luminescence, 3 h; percent of clofoctol response, vehicle zero; hit rate 0.066% among 330,000; caspase activation, % (no concentration beside the values);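 active means over half of replicate activation scores above 10%, or exactly half above 10 with the replicate mean above 10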
Mot1-301 SUMO – SUMOylation pathway inhibition by Mot1-301 growth rescue. S. cerevisiae Mot1-301 growth rescue, ATP luminescence, 38.5C; percent above DMSO median, 100 means doubled. growth rescue, % at 18.8 µM. hit rate 1% among 320,000. AID 2716;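 active means every valid replicate shows activation above 250% relative to neutral control wells; inactive means the rest, any valid replicate at or below 250%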;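 further: OY570 slx delta 5 strain wells were the positive control but not used for scaling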
NLRP3 yeast inh – NALP3 inhibition in yeast. Yeast reconstituted NLRP3/ASC/caspase-1, beta-gal luminescence, 24 h. inhibition, % at 10 µM. hit rate 0.39% among 330,000. AID 2825;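 active means inhibition of 50% or more; inactive means inhibition below 50%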;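 further: plate controls were induced DMSO wells for no effect and uninduced yeast grown without galactose for full effect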
CHT block – inhibits the human high affinity choline transporter. CHT-expressing cells, membrane potential dye, choline response; hits give low values. hit rate 0.86% among 310,000. B-score at 10 µM. Q9GZV3;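 active means B-score over 3 SD under the library average, and starting fluorescence ratio not unusually high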;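 further: choline stimulus applied at its EC90 after an EC20 pre-addition; B-score computed on integrated fluorescence ratio after choline addition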
CHT block conf – human CHT inhibition, confirmatory screen | CHT-expressing cells, choline membrane potential dye; LV-to-AA substituted CHT, HEK293 cells | AID 493221 | hit rate 70% among 2,400 | CHT activity remaining % of control (hits give low values), % at 10 µM | shares compounds with CHT block;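 active means choline transporter activity left, mean of duplicates at 10 µM, below buffer-only control mean minus 3 SD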;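 further: depolarization triggered by choline at its EC90 following an EC20 pre-addition; 0% = hemicholinium-3 full block and 100% = buffer-only control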
HEK293 CHT ctr – counter-screen for CHT inhibitors: effect in parental HEK293 cells; hit rate 4% among 2,400; membrane potential ratio readout (active if shifted either direction beyond buffer ±3SD; no single direction) at 10 µM; shares compounds with CHT block; membrane potential dye, choline response; active = decrease or increase beyond buffer ±3SD;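 further: parental cells lack the transporter so any hit is non-specific; ratio is peak minus trough fluorescence over baseline after EC90 choline challenge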
The depositor's hits bear a star; i = inactive; ? = inconclusive; · = no result given.

SMILES | NALP1 inh | CHT allo act | A1 inh | Mot1-301 SUMO | NLRP3 yeast inh | CHT block | CHT block conf | HEK293 CHT ctr
O=C(NNC(=S)NC(=O)C12CC3CC(CC(C3)C1)C2)c1ccncc1 | 21 | i | 0 | -11 | 31 | -9.6* | 53%* | i
COC(=O)CNc1cc(S(=O)(=O)N2CCCCC2)ccc1Oc1cccc(C)c1 | -8 | i | -1 | -21 | 12 | i | · | ·
CCCc1nnc(NC(=O)COC(=O)c2cc(C)nc3ccccc23)s1 | -7 | i | 1 | -8 | -3 | i | · | ·
CCCc1cc(=O)[nH]c(SCc2nc3ccccc3s2)n1 | 6 | i | 0 | -11 | 15 | -5* | 66%* | i
O=C(NNC(=O)C1CCN(S(=O)(=O)c2cccc(Cl)c2)CC1)C1CC1 | · | i | 0 | -9 | 2 | i | · | ·
Cc1ccc(C(=O)Nc2ncc([N+](=O)[O-])s2)cc1 | 22 | i | -8 | -18 | · | -5.9* | 56%* | i
COc1cc(C(=O)O[C@H]2C/C(C)=C/CC[C@@]3(C)O[C@@H]3[C@H](O)[C@@H]2C(C)C)cc(OC)c1OC | 16 | i | 1 | -4 | 9 | i | · | ·
CCOC(=O)CC1(CC(=O)OCC)NC(=O)c2c(C)sc(C(=O)OCC)c2N1 | 0 | i | 0 | 2 | 27 | -5.1* | 38%* | i
CN(Cc1cccs1)c1ncnc2sccc12 | 38 | i | ? | -5 | 12 | -7.4* | 50%* | i
Cc1onc(-c2ccccc2)c1C(=O)NNC(=S)NC(=O)c1ccc(Br)cc1 | 7 | i | -1 | -13 | · | -6.2* | 55%* | i
CS(=O)(=O)n1nc(OC(=O)c2cccc3ccccc23)cc1N | -4 | i | 0 | 3 | -9 | -5.4* | 63%* | i
O=C(CSc1nnc(-c2ccncc2)n1Cc1ccco1)c1ccc(Cl)cc1 | 20 | i | 0 | -4 | 2 | -5.8* | 70%* | i
CCOC(=O)C1CCCN(C(=O)CCc2nc3sc4c(c3c(=O)[nH]2)CCCC4)C1 (configuration not stated) | · | · | 2 | 17 | -3 | · | · | ·
N#CC(=Cc1ccc(O)cc1)C(N)=C(C#N)C#N | · | i | 0 | 4 | 16 | i | · | ·
C/C=C(/C(=C/C)c1ccc(O)cc1)c1ccc(O)cc1 | 4 | i | 1 | -5 | -18 | i | · | ·
CC1(C)CC(NC(=O)COc2cc3oc(=O)c4c(c3cc2Cl)CCC4)CC(C)(C)N1 | 19 | i | 1 | 9 | 0 | i | · | ·
COc1ccc(NC(=O)C2CCCN(C(=O)Nc3ccc(F)cc3)C2)cc1OC (configuration not stated) | 15 | i | 0 | 9 | 3 | i | · | ·
O=C(NCc1ccc(Cl)cc1)C1CCN(S(=O)(=O)c2ccc(F)cc2)CC1 | 11 | i | 1 | 238 | 7 | i | · | ·
Cn1cc(Br)c(C(=O)N/N=C/c2cc3c(cc2Cl)OCO3)n1 | 20 | · | · | · | 6 | · | · | ·
COCCN(C(=O)CSc1nnc(-c2ccc(C)c(C)c2)o1)c1c(N)n(CC(C)C)c(=O)[nH]c1=O | · | i | 1 | -9 | 4 | -6.3* | 19%* | i
Cc1cc(C(=O)N2CCC(Cc3ccccc3)CC2)c(C)o1 | 9 | i | 1 | 5 | -2 | i | · | ·
CN(C)/C=C/C(=O)c1ccc([N+](=O)[O-])c(CS(=O)(=O)c2ccc(Cl)cc2)c1 | 25 | i | 0 | 401 | 5 | i | · | ·
O=C(C[n+]1cc(Br)cc2ccccc21)c1ccc(Cl)cc1 | 0 | i | 1 | -12 | 21 | -6.9* | 32%* | i
